# Pf Dd2 growth = blocks in vitro growth of P. falciparum Dd2. P. falciparum Dd2 growth, SYBR Green, 72 h. 4.3% of 120,000 active. Potency, µM (top dose mostly 28.9 µM), inactives show at the top dose activity, negative = inhibition, actives largely listed as inhibitors; active = well fitted inhibition curve with a large enough effect;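 also: plate controls were DMSO vehicle for no effect and reference drug for full effect; nearly all actives have a fitted effect of over 65% in size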
#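 Infected erythrocytes (Dd2, 0.3% parasitemia, 2.5% hematocrit final) are added to compound in RPMI-1640/Albumax II medium, grown 72 h at 37C in low oxygen, then lysed with saponin/Triton-X containing SYBR Green and read by fluorescence.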
# Active calls of the source: *; i = inactive; [ ] = dose if it differs, or a comment. This is one part of a sample in which hits are shown more often than they occur. Potency is read from the fitted curve at half-maximal effect.
SMILES,Pf Dd2 growth
CN1C[C@H](NCc2nccn2C)CCC[C@@H](C(=O)NC2CCOCC2)CC1=O,-7%[44.1 µM]
CCc1cc(=O)n(CC(=O)Nc2ccc(F)c(Cl)c2)c(N2CCOCC2)n1,i
COc1ccc2c(CNCc3cccs3)c(C(=O)O)n(Cc3ccc(F)cc3)c2c1,-3%
CCN(C(=O)CN1C(=O)NC2(CCS(=O)(=O)CC2)C1=O)c1ccccc1,-19%
CCCNC(=O)N1CCc2nc(N3CCN(C)CC3)sc2C1,i
CC1CCCN(C(=O)Cn2ccn3nc(-c4ccccc4)c(CO)c3c2=O)C1 (configuration not stated),i
COc1ccccc1N1CCN(CC(O)COc2ccc(C)cc2C(C)(C)C)CC1 (configuration not stated),8.9µM*
C=CCn1cc2c3c(cccc31)[C@H](CC(C)C)N[C@H](C(=O)NCc1ccccc1)C2,7.1µM*
Cc1ccc2nc(CO[C@H]3CN(Cc4ncc[nH]4)C[C@H]3F)[nH]c2c1,1%[44.1 µM]
Cc1nc(-c2ccco2)cc([C@H]2CN3CC[C@H]2C[C@@H]3CNC2CCOCC2)n1,11µM*
O=C(Cn1c(=O)oc2ccccc21)N1CCC2(CC1)CC(OCC1CC1)CCO2 (configuration not stated),-3%
C#CCNC(=O)[C@@H]1Cc2c[nH]c3cccc(c23)[C@H](CC(C)C)N1,i
COCCN1C(=O)c2ccccc2C(C(=O)Nc2ccc(OC)cc2OC)C12CCCC2 (configuration not stated),-14%
CNC(=O)c1ccc(CN2CCCC(CCc3ccccc3C(F)(F)F)C2)o1 (configuration not stated),7.9µM*
O=C1NCCCCCCN(S(=O)(=O)c2cccs2)[C@H]2CCC[C@@H]12,-17%
COC(=O)CNC(=O)C1CCN(S(=O)(=O)c2cccc3nsnc23)CC1,12%
O=c1c(S(=O)(=O)c2ccccc2)cn(Cc2ccccc2)c2cc(N3CCCC3)c(F)cc12,-5%
Cc1nc(-c2ccc(F)cc2)cc([C@H]2CN3CC[C@H]2C[C@@H]3CNC(=O)c2ccco2)n1,i
COc1ccc(CN2CCCCC23Cc2ccccc2CN(C(=O)CCC(=O)O)C3)cc1 (configuration not stated),-22%
COc1ccccc1C(=O)N1CC(Oc2ccc(F)c(F)c2)C1,-5%
NC(c1ccccc1)c1nnc2n1CCN(C(=O)N1CCCC1)C2 (configuration not stated),51%
C#CCNC(=O)C1CCCN1c1nc2ncccc2o1 (configuration not stated),-1%[44.1 µM]
O=C(CSc1nccn1Cc1ccco1)Nc1cc(C(F)(F)F)ccc1Cl,i
COCCN1C(=O)c2ccccc2C(C(=O)Nc2cc(OC)ccc2OC)C12CCCC2 (configuration not stated),i
COc1cccc2c1OCC(CNC(=O)CCc1cn3ccccc3n1)C2 (configuration not stated),10%
SMILES,Pf Dd2 growth
CC(=O)N1CCCN(S(=O)(=O)c2ccccc2)CCC(=O)NCC1,-12%
O=S(=O)(c1ccccc1C(F)(F)F)N1CC(c2nc(-c3ccncc3)no2)C1,i
COc1cccc(-c2cc(-c3cn[nH]c3)c3cncn3c2)c1,i
CNC(=O)c1cnn2ncccc12,17%[44.1 µM]
COCCN(Cc1ccccn1)Cc1cc(=O)c2cc(C)cc(C)c2[nH]1,-18%
Cc1ccc(NS(=O)(=O)c2ccc3c(c2)NC(=O)CCS3)cc1C,10µM*
O=C(COc1ccccc1)Nc1ccc2nc(SCC(=O)N3CCCC3)sc2c1,11µM*
Cc1ccc(Cl)cc1NC(=O)Cn1c(N2CCCCC2)nc(C)c(C)c1=O,i
C[S+](=O)([O-])NCCn1ccc2cc(OC3CCN(c4ncc(F)cn4)CC3)cnc21,i
COc1cc2c(cc1OCc1ccccc1)N(C(=O)c1c[nH]c3ccccc13)CC21CCN(C)CC1,2.5µM*
CCNC(=O)c1coc(COc2ccc3c(c2)C(c2cccc(F)c2)N(C(=O)C(C)C)CC3)n1 (configuration not stated),0.71µM*
CNC(=O)CCn1ncc2cc(OCc3ccccc3-c3cccc(OC)c3)ccc21,-4%[44.1 µM]
O=C(CCc1nc2ccccc2[nH]1)N1[C@H]2CC[C@@H]1c1cnc(-c3ccc(F)cc3)nc1C2,11µM*
CC(=O)Nc1ccc(C2(C(=O)NCc3ccc4c(c3)OCO4)CCC2)cc1,-4%
O=C1CC2(CCN([S+](=O)([O-])c3cccs3)CC2)Oc2ccccc2N1,-25%
COCCNC(=O)N1CCc2nc(N3CCN(C)CC3)sc2C1,-21%
CC(C)Oc1cccc2c1c(NC(=O)C1CCCO1)nn2Cc1ccccc1 (configuration not stated),i
Cc1cccc(C(=O)N2CCCC(c3nnnn3C)C2)c1 (configuration not stated),18%
CCOc1ccc(C(=O)Nc2ccc3nc(SCCOc4ccccc4)sc3c2)cc1,-14%
